Assay outcomes: PubChem BioAssay, National Center for Advancing Translational Sciences (NCATS)
A selection: hits, their analogues and other compounds. The true share with any hit is near 19%.
TDP1 cell noCPT – qHTS for Inhibitors of human tyrosyl-DNA phosphodiesterase 1 (TDP1): qHTS in cells in absence of CPT. Potency, µM (doses to about 46.2 µM), inactives show at the top dose activity change, negative = growth inhibition, most hits filed as inhibitors. DT40 Tdp1-/- hTDP1 cells, no CPT, ATP luminescence, 48 h. 420,000 tested, 15% active; note: potency is the fitted concentration of half-maximal effect; nearly all actives have a fitted effect of over 55% in size
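Readout: luminescence from CellTiter-Glo after 30 min in the dark at RT. Cells: DT40 Tdp1-/- with stable hTDP1, 400/well. Exposure: compounds alone, ≥48 hr, 37 °C.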
DT40 TDP1 CPT – qHTS for Inhibitors of human tyrosyl-DNA phosphodiesterase 1 (TDP1): qHTS in cells in presence of CPT. chicken DT40 Tdp1-/-;hTDP1 cells + 20 nM CPT, ATP luminescence, 48 h. Potency, µM (series often up to 46.2 µM), for the others: at the highest dose activity change, negative = growth inhibition, hits mostly inhibitors. 420,000 tested, 12% active. AID 686979, 2013; note: potency is the fitted concentration of half-maximal effect; nearly all actives have a fitted effect of over 55% in size
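Chicken DT40 Tdp1-/- cells stably complemented with human TDP1 were seeded at 400 cells/well in medium containing 20 nM camptothecin, exposed to pin-transferred compounds, and grown at 37 °C for at least 48 hr. Viability was read as ATP luminescence.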
HT1080 IDH1KD tx – qHTS for induction of synthetic lethality in tumor cells producing 2HG: qHTS for the HT-1080-IDH1KD cell line; HT-1080 IDH1 knockdown viability, ATP luminescence, 48 h; Potency, µM (series often up to 46.1 µM), for inactives: at the top dose activity, negative = toxicity, actives largely listed as cytotoxic; AID 686971, 2013; 360,000 tested, 2% active;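 note: potency is the fitted concentration of half-maximal effect; 0% = DMSO wells and -100% = cell-free medium wells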
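HT-1080-IDH1KD cells (IDH1 knocked down), 750/well in RPMI with 5% FBS, treated with compound 48 h at 37 degrees C. Viability by CellTiter-Glo luminescence, normalised to DMSO and no-cell wells; concentration-response curves classed.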
IL1B secr inh – qHTS for Inhibitors of Inflammasome Signaling: IL-1-beta AlphaLISA Primary Screen; THP-1 LPS/ATP IL-1B secretion, AlphaLISA, 16 h; hits give low values; activity change, % at 57.5 µM; 360,000 tested, 4.7% active; in the data active = activity change below about -50%; inconclusive = mostly about -30% to -49%
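Secreted IL-1B measured by AlphaLISA bead assay after 16 h compound exposure of THP-1 cells; compounds (final up to 57.5 uM) added 1 h before LPS (250 ng/mL) and ATP (1.25 mM) stimulation; lower signal means less secretion.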
HT1080-NT tox – qHTS for induction of synthetic lethality in tumor cells producing 2HG: qHTS for the HT-1080-NT fibrosarcoma cell line | 360,000 tested, 1.6% active | Potency, µM (doses to about 46.1 µM), for the others: at the top dose activity, negative = less viability, most hits filed as cytotoxic | HT-1080-NT fibrosarcoma viability, CellTiter-Glo ATP luminescence, 48 h | AID 686970, 2013;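 note: NT is the 2HG producing partner of a matched IDH1 knockdown line; potency is the fitted concentration of half-maximal effect; 0% = DMSO-treated cells and -100% = media-only wells without cells; nearly all actives have a fitted effect of over 55% in size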
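Read-out is CellTiter-Glo luminescence after 10 minutes at room temperature, following 48 hours' compound treatment of HT-1080-NT cells (750 cells/well, RPMI, 5% FBS, 37 degrees C).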
The depositor's hits bear a star; i = inactive; ? = inconclusive; . = no result shown. Unless noted, calls come from the whole dose curve; as a rule, active = well fitted curve in the direction sought with a large enough effect; inconclusive = small, poorly fitted or top-dose-only effect, or another doubt; inactive = no such curve, though single readings can be large; an effect the other way counts as inactive or inconclusive. Unless noted, % is set by controls: 0 for no effect and ±100 for the full control effect.

SMILES | TDP1 cell noCPT | DT40 TDP1 CPT | HT1080 IDH1KD tx | IL1B secr inh | HT1080-NT tox
O=c1c(-c2cc(F)cc(F)c2)nc2cnc(Oc3ccccc3)nc2n1C1CC1 | ? | -16% | . | . | .
O=C(NCCn1cc(SCc2ccc(Br)cc2)c2ccccc21)c1cccs1 | 23µM* | 23µM* | . | . | .
O=c1cc(CN2CCN(C/C=C/c3ccccc3)CC2)c2cc(O)ccc2o1 | ? | ? | ? | -54* | 26µM*
COc1ccc(/C=N/N(C)c2cc(=O)n(C)c(=O)[nH]2)cc1OC | ? | -29% | 11% | 9 | 9%
C=CCn1c(SCc2csc(-c3ccc(Cl)cc3)n2)nnc1-c1ccccc1OC | ? | 23µM* | ? | -29 | -19%
COc1cc(/C=N/Nc2nncc3ccccc23)cc(OC)c1OC | 12µM* | 21µM* | -4% | -30 | -5%
O=C(CNCc1ccccc1)NC1C2CC3CC(C2)CC1C3 (centres undefined) | ? | -19% | -9% | -4 | -10%
COc1ccc(-c2cc(C(F)(F)F)nc(NCCc3ccccc3)n2)cc1 | 26µM* | 23µM* | . | . | .
C=CCC[C@@H](Cc1ccc(F)cc1)C(=O)OC[C@@H](Cc1c[nH]c2ccccc12)NC(=O)[C@@H](CC=C)CC(=O)N[C@H](CO)Cc1ccccc1 | ? | ? | -1% | -7 | -20%
CCOc1ccc(C(=O)Nc2nc3ccccc3[nH]2)cc1OCC | 8.2µM* | 21µM* | -28% | 31 | ?
Cc1cc(C)cc(OCC(=O)Nc2ccc(N3CCN(C(=O)c4ccco4)CC3)cc2)c1 | 18µM* | 23µM* | -17% | ? | -19%
Cc1cc(NC(=O)CCC(=O)N(CC(=O)NC2CCCC2)c2cccc(C)c2C)no1 | -23% | -7% | 2% | 5 | 3%
Cc1ccnc2nc(C(=O)OCC(=O)Nc3ccc4c(c3)OCCO4)nn12 | -6% | -12% | 11% | 5 | 10%
COc1cccc2c3cccc(OC)c3c3[nH]cnc3c12 | 7.3µM* | ? | 21µM* | -102* | -26%
COc1ccccc1NC(=S)N(Cc1ccco1)Cc1cc2cc(C)cc(C)c2[nH]c1=O | 10µM* | 10µM* | ? | 20 | ?
COc1ccc(OC)c(Nc2nc(N)c([N+](=O)[O-])c(NCc3ccccc3)n2)c1 | ? | ? | 10% | . | 21%
CCN(C(=O)c1ccc(NC(=O)Cc2ccccc2)cc1)c1ccccc1 | ? | 0% | 0% | i | 7%
O=C(NCC1CC1)[C@]1(C(F)(F)F)C[C@H](CCC2CCCCC2)CCCO1 | 23µM* | ? | 25% | 38 | 4%
O=[N+]([O-])c1ccc2[nH]c(O)c(N=NC(=S)NCC3CCCO3)c2c1 (centres undefined) | 15µM* | ? | 5% | 9 | 3%
O=C(NCc1ccco1)c1ccc(-c2ccc3nccn3c2)cc1 | ? | 23µM* | ? | -101* | 11%
COc1ccc(C(=O)NCc2cccnc2)cc1C(=O)NCc1cccnc1 | -3% | 18% | -6% | 28 | 23%
CCOc1ccc(NC(=O)c2cn(-c3ccc(OCC)cc3)c(=O)c3cc(OC)c(OC)cc23)cc1 | -3% | -9% | 8% | -28 | 9%
COCC(=O)N1CCC[C@@]2(CCN(Cc3ccccc3)C2)C1 | -6% | -9% | . | . | .
O=C(Nc1cccc(C(F)(F)F)c1)Nc1cccs1 | 21µM* | ? | . | . | .
COc1cccc(-c2cnc(C(O)c3ccc(F)cc3)[nH]2)c1 (centres undefined) | -12% | -12% | 8% | 21 | 7%
Cc1nc2c(c(C)nn2-c2ccccc2)c(C)c1CCC(=O)Nc1ccccc1 | -22% | -11% | . | . | .
Fc1ccc(N=C2NN=C(c3cc(F)ccc3F)CS2)cc1 | 15µM* | ? | ? | -96* | ?
CC(=O)Nc1ccc(S(=O)(=O)Nc2cc(Cl)ccc2N2CCOCC2)cc1 | ? | -13% | -16% | -3 | -2%
